Compound activity: PubChem, several laboratories
Only some compounds are listed: those with a hit (about 4.7% of all), similar ones and a draw of the others.
SARS 3CLpro inh: SARS-CoV 3CLpro protease inhibitors, primary screen, biochemical, quenched FRET. Replicase polyprotein 1ab (Severe acute respiratory syndrome coronavirus), P0C6X7. recombinant SARS-CoV 3CLpro, quenched FRET peptide cleavage. inhibition, % at 6 µM. hit rate 0.14% among 290,000; in the data active = inhibition above about 12%
VHR inh abs: VHR1 phosphatase inhibitors, primary screen, biochemical, absorbance, uHTS. Dual specificity protein phosphatase 3 (Homo sapiens), P51452. recombinant VHR phosphatase, pNPP absorbance. inhibition, % at 13.3 µM. hit rate 0.52% among 290,000; in the data active = inhibition above about 50%
Target sequence (P51452 whole entry, looked up): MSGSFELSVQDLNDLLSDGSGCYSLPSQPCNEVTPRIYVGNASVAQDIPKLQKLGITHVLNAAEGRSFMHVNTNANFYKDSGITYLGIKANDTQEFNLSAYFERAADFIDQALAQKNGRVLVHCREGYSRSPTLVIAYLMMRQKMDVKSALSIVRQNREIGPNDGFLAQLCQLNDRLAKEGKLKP
RecA intein inh: Mtb RecA intein splicing inhibitors, primary screen, biochemical, fluorescence, HTS. cell-free RecA intein splicing. inhibition, % (no concentration beside the values). hit rate 0.75% among 290,000. Protein RecA (Mycobacterium tuberculosis (strain ATCC 25618 / H37Rv)), P9WHJ3. AID 2221, 2009; in the data active = inhibition above about 30%;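 note: 0% = vehicle wells and 100% = reference inhibitor control wells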
CCHF vOTU inh-1: CCHFV vOTU protease inhibitors, primary screen, biochemical, Pep-AMC substrate, fluorescence; hit rate 0.55% among 370,000; AID 651958, 2012; inhibition, % at 11.5 µM; note: 0% = vehicle wells with enzyme and 100% = no enzyme wells
GDH-TPI inh: GDH-TPI coupling enzyme inhibitors, primary screen, artefact control for M. tuberculosis FBA inhibitor project, biochemical, absorbance, full deck | inhibition, % at 4.8 µM | GDH-TPI coupled enzyme counterscreen, NADH absorbance | hit rate 1.2% among 360,000 | AID 588335, 2011;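 note: 0% = DMSO wells and 100% = wells lacking the enzyme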
Mtb FBA inh: Mtb FBA enzyme inhibitors, primary screen, biochemical, fluorescence, strain H37Rv. purified M. tuberculosis FBA, fluorescence read-out. inhibition, % at 1 µM. hit rate 2.3% among 360,000. AID 588726, 2011; in the data active = inhibition above about 27%;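 note: 0% = vehicle and 100% = reference inhibitor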
Target sequence (P9WQA3 whole entry, looked up): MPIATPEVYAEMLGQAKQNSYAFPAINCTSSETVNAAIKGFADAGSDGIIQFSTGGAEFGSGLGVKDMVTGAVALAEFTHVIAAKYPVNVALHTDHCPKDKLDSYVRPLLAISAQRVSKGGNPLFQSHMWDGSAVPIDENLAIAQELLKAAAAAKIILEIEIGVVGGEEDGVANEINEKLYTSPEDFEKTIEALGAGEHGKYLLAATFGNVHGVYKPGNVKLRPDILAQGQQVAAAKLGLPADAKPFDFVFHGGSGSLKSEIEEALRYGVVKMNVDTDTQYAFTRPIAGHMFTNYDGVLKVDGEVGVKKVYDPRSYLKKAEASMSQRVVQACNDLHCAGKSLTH
CCHF vOTU inh-2: CCHFV vOTU protease inhibitors, confirmation, biochemical, Pep-AMC substrate, fluorescence. Recombinant CCHFV vOTU. shares compounds with CCHF vOTU inh-1. hit rate 17% among 1,900. AID 686976, 2013. inhibition, % at 11.5 µM
* hit, by the source's call. Cut-off read from the data, not from the text of the source, unless noted: active = inhibition above about 30%; inactive = the rest.

`COc1ccc2c(c1)[C@@]1(NCCc3c1[nH]c1ccc(OC)cc31)C(=O)N2C` gave CCHF vOTU inh-1 5.
For CCN(CC)C(=O)CN(c1cc2c(cc1OC)oc1ccccc12)S(=O)(=O)c1ccc(C)cc1 the results were SARS 3CLpro inh -3, VHR inh abs 12, RecA intein inh 8, CCHF vOTU inh-1 30*, GDH-TPI inh 17, Mtb FBA inh -1 and CCHF vOTU inh-2 -23.
Screening CCOC(=O)c1cnc(Nc2ccccc2)nc1C(F)(F)F returned SARS 3CLpro inh -2, VHR inh abs 4, RecA intein inh 1, CCHF vOTU inh-1 34*, GDH-TPI inh 8, Mtb FBA inh -1 and CCHF vOTU inh-2 -4.
For CN(CC(=O)Nc1cccc(F)c1)C(=O)c1ccccc1Sc1ccccc1C#N the results were CCHF vOTU inh-1 12, GDH-TPI inh -6 and Mtb FBA inh 0.
`CCc1ccc(NC(=O)CN(c2ccc(OC)cc2)S(=O)(=O)c2c(C)[nH]c(=O)[nH]c2=O)cc1` gave SARS 3CLpro inh -2, VHR inh abs 14, RecA intein inh 5, CCHF vOTU inh-1 7, GDH-TPI inh -3 and Mtb FBA inh 3.
`C=CC(=O)NC1CCCCN(C)C1=O` (configuration not stated) gave CCHF vOTU inh-1 -1.
For CCCN1C(=O)CC(c2ccc(OC)c(OC)c2)C1=O (configuration not stated) the results were CCHF vOTU inh-1 -5 and Mtb FBA inh -3.
`CCOC(=O)N1CC=C2C(C#N)=C(N)C(C#N)(C#N)[C@H](c3ccc(OC(C)C)c(OCC)c3)[C@H]2C1` gave SARS 3CLpro inh -5, VHR inh abs 22, RecA intein inh 17, CCHF vOTU inh-1 7, GDH-TPI inh 15 and Mtb FBA inh 1.
NC(=O)c1cccc(-c2ccnc3c2CC(C(=O)NCc2ccccc2)O3)c1 (configuration not stated) was read as CCHF vOTU inh-1 1, GDH-TPI inh 4 and Mtb FBA inh 5.
Screening COc1ccc2ccccc2c1C1CC(=O)N2CN(C3CCCCC3)CSC2=C1C#N (configuration not stated) returned SARS 3CLpro inh 2, VHR inh abs -8, RecA intein inh 12, CCHF vOTU inh-1 47*, GDH-TPI inh 4, Mtb FBA inh 5 and CCHF vOTU inh-2 35*.
`COc1ccccc1CCn1cnc(-c2ccccc2F)c1CC(C)C` gave CCHF vOTU inh-1 45* and CCHF vOTU inh-2 2.
`CC(C)(C)OC[C@H](NC(=O)c1[nH]cnc1C(=O)Nc1ccccc1F)C(=O)OC(C)(C)C` gave CCHF vOTU inh-1 35*, GDH-TPI inh -3, Mtb FBA inh -2 and CCHF vOTU inh-2 22.
For COc1ccc2c(c1OC)C(=O)OC2C1c2c(cc3c(c2OC)OCO3)CCN1C (configuration not stated) the results were SARS 3CLpro inh 0, VHR inh abs 5, RecA intein inh -2, CCHF vOTU inh-1 -9, GDH-TPI inh 15 and Mtb FBA inh 4.
Screening CN(CC(=O)Nc1ccccc1Cl)C(=O)c1ccc(N2C(=O)CCC2=O)cc1 returned CCHF vOTU inh-1 7, GDH-TPI inh -5 and Mtb FBA inh -1.
COC(=O)C1=C(C)NC(=O)NC1c1ccccc1Cl (configuration not stated) was read as SARS 3CLpro inh 3, VHR inh abs 25, RecA intein inh 1, CCHF vOTU inh-1 2, GDH-TPI inh 1 and Mtb FBA inh 0.
Screening NC(=O)C1(N2CCCCC2)CCN(C2CC(=O)NC2=O)CC1 (configuration not stated) returned SARS 3CLpro inh 1, VHR inh abs 20, RecA intein inh 0, CCHF vOTU inh-1 31*, GDH-TPI inh -3, Mtb FBA inh -1 and CCHF vOTU inh-2 -6.
For CCCCC[C@@H]1C=C(C(=O)O)[C@H](c2cccc(C)c2)N1S(=O)(=O)c1ccc(C)cc1 the results were CCHF vOTU inh-1 32*, GDH-TPI inh 9, Mtb FBA inh 2 and CCHF vOTU inh-2 5.
Screening O=S(=O)(NCCN1CCOCC1)c1cc(Cl)ccc1Cl returned SARS 3CLpro inh 0, VHR inh abs 22, RecA intein inh -4, CCHF vOTU inh-1 -15, GDH-TPI inh 4 and Mtb FBA inh 2.
For Cc1[nH]oc(=O)c1N=Nc1c(Cl)cccc1Cl the results were SARS 3CLpro inh 2, VHR inh abs 2, RecA intein inh -2, CCHF vOTU inh-1 36*, GDH-TPI inh 19, Mtb FBA inh -1 and CCHF vOTU inh-2 -4.
Screening COC(=O)CSc1[nH]c2ccc(Br)cc2c1[N+](=O)[O-] returned SARS 3CLpro inh -1, VHR inh abs 13, RecA intein inh -1, CCHF vOTU inh-1 33*, GDH-TPI inh -4, Mtb FBA inh -1 and CCHF vOTU inh-2 1.
For Cc1cc2c(cc1C)C(=O)C(Br)=C(N)C2=O the results were CCHF vOTU inh-1 78*, GDH-TPI inh 9, Mtb FBA inh -1 and CCHF vOTU inh-2 57*.
Screening COc1ccc(-c2sc3cc(OC)c(OC)cc3c2-c2ccc(O)cc2)cc1 returned CCHF vOTU inh-1 33*, GDH-TPI inh -2, Mtb FBA inh 4 and CCHF vOTU inh-2 -1.
COc1cc(/C=N/NC(=O)[C@H](Cc2c[nH]c3ccccc23)NC(=O)OCC(C)C)cc([N+](=O)[O-])c1O was read as SARS 3CLpro inh 4, VHR inh abs 12, RecA intein inh 0, CCHF vOTU inh-1 36*, GDH-TPI inh 25, Mtb FBA inh -15 and CCHF vOTU inh-2 0.
For CC1(C)OC(c2ccccc2)=C/C(=C/C=C2C(=O)NC(=O)NC2=O)O1 the results were SARS 3CLpro inh -7, VHR inh abs -6, RecA intein inh -3, CCHF vOTU inh-1 30*, GDH-TPI inh 4, Mtb FBA inh -14 and CCHF vOTU inh-2 -1.
`COc1ccccc1CNC(=O)COC(=O)c1cnccn1` gave SARS 3CLpro inh -5, VHR inh abs -6, RecA intein inh -4, CCHF vOTU inh-1 -7, GDH-TPI inh -4 and Mtb FBA inh 0.
`CCOC(=O)C1CSCCS(=O)(=O)N1Cc1cccc(F)c1` (configuration not stated) gave CCHF vOTU inh-1 -6.
`Cc1cc(C)n2cc(CSCc3ccco3)nc2n1` gave SARS 3CLpro inh 0, VHR inh abs 13, RecA intein inh 0, CCHF vOTU inh-1 4, GDH-TPI inh 11 and Mtb FBA inh 8.
